From PubChem BioAssay
3T3 cytotox – cytotoxic compounds in NIH 3T3 cells; NIH 3T3 viability, CellTiter-Glo ATP luminescence, 48-72 h; Potency, µM (doses to about 96.7 µM), for the others: at the highest dose activity change, negative = cytotoxicity, hits mostly inhibitors; 94,000 tested, 4.3% active; note: nearly all actives have a fitted effect of over 55% in size
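Cytotoxicity was measured by CellTiter-Glo ATP luminescence after 48 or 72 h compound exposure at 37 °C. Mouse NIH 3T3 fibroblasts were seeded at 400 cells/well and dosed by 23 nL pin transfer.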
HEK293 tox – cytotoxic compounds in HEK 293 cells. HEK 293 viability, ATP luminescence (CellTiter-Glo), 48-72 h. Potency, µM (top dose mostly 115 µM), without a hit: at the highest dose activity change, negative = cytotoxicity, hits mostly inhibitors. 94,000 tested, 6.6% active. AID 1345083; note: nearly all actives have a fitted effect of over 60% in size
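Read-out: CellTiter-Glo ATP luminescence. Cells: HEK 293, 250 cells/well. Exposure: 48 or 72 hr, 37 degree Celsius.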
Luciferase inh – Photinus pyralis luciferase inhibition; purified P. pyralis luciferase, luminescence, biochemical; 76,000 tested, 2.5% active; P08659; Potency, µM (titrated, usually from 115 µM), usual class: inhibitors; note: nearly all actives have a fitted effect of over 65% in size
Target sequence (P08659 whole entry, looked up): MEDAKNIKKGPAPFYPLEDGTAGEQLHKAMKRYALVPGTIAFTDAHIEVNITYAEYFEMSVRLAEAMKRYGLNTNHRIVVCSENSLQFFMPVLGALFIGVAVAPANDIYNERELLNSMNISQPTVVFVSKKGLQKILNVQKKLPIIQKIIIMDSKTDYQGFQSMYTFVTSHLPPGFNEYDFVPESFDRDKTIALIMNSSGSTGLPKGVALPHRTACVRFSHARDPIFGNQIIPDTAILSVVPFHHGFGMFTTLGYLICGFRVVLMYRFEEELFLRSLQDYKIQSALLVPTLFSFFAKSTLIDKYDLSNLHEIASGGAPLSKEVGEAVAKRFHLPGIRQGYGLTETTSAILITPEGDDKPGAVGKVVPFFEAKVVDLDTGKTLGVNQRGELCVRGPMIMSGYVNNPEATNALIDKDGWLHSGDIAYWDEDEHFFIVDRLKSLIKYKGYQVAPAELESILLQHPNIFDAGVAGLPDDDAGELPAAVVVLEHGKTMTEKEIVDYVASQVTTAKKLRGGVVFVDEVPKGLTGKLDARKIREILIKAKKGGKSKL
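Luminescence read by CCD imager after adding enzyme (10nM final) to wells holding compound, titrated in qHTS. Substrates 10uM each D-luciferin and ATP; buffer 50mM Tris acetate pH 7.5, 10mM Mg acetate, Tween-20, BSA.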
NPR1 antag – human Npr1 receptor antagonism | 76,000 tested, 1.6% active | P16066 | Potency, µM (series often up to 46.3 µM), inactives show at the top dose activity change, negative = inhibition, most hits filed as inhibitors | HEK293 hNpr1 GloSensor cGMP, ANP-stimulated luminescence; calls by dose curve; note: nearly all actives have a fitted effect of over 60% in size
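Compound pre-incubated 30 min at room temperature on GloSensor-loaded HEK293 cells stably carrying hNpr1 and the pGS-40F cGMP biosensor. Stimulation uses hNppA at 0.1 nM final; luminescence is taken at baseline and 20 min post-agonist.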
Starred values were filed as active, the others as inactive; i = inactive; ? = inconclusive; / = no result shown; ! = not active in a repeat; [ ] = another dose, or the depositor's remark. This is a sample that favours compounds with a hit; in the whole collection about 11% have one here. Unless noted, calls come from the whole dose curve; as a rule, active = well fitted curve in the direction sought with a large enough effect; inconclusive = small, poorly fitted or top-dose-only effect, or another doubt; inactive = no such curve, though single readings can be large; an effect the other way counts as inactive or inconclusive. % is set by controls: 0 for no effect and ±100 for the full control effect; potency is the fitted concentration of half-maximal effect.

SMILES	3T3 cytotox	HEK293 tox	Luciferase inh	NPR1 antag
COCCN1C(=O)c2cccn2CC1CNC(=O)c1ccc(-n2c(C)ccc2C)cc1 (stereo not drawn)	?	25µM*	/	/
COC(=O)CNC(=O)c1ccc2nnc(-c3cc(F)ccc3F)n2c1	-15%	2%	/	/
O=C1N(CCc2ccccc2)c2ccccc2C12CCN(Cc1ccncc1)C2 (stereo not drawn)	35µM*!	35µM*	i	?
COC1CCN(C(C)=O)CC(=O)N(C)c2ccccc21 (stereo not drawn)	?	0%	/	/
CC(C)CNc1ccc2c(n1)C(C)(C(=O)NC(C)C)CN(Cc1ccccc1)C2 (stereo not drawn)	35µM*	63µM*	i	?
COCCN1C(=O)CCc2cc(NC(=O)c3ccc4c(c3)OCO4)ccc21	-7%	?	40µM*	2%
Cc1noc(C)c1C(=O)N1Cc2ccccc2CC2(CCN(C)C2)C1 (stereo not drawn)	79µM*	79µM*	/	/
CCNc1nccc(N2CCC(CC(=O)N3CCN(c4ccccc4F)CC3)CC2)n1	18µM*	?	i	-30%
Cc1cc(S(=O)(=O)N2CCC(n3cnnc3-c3ccccc3)CC2)ccc1F	-23%	-23%	i	-28%
O=C1NC2(CN(Cc3ccccc3C(F)(F)F)C2)Oc2ccccc21	?	40µM*	i	-1%
Cc1ccc(CN(C)Cc2ccccc2C(F)(F)F)cc1	i	1%[172 µM]	i	0%[70.6 µM]
Cn1nc(C(=O)N2CCC[C@H](n3c(=O)n(CC4CC4)c4cccnc43)C2)c2ccccc21	?	32µM*	/	/
Fc1ccccc1CC1CCN(CC2[C@H]3CNC[C@@H]23)CC1 (stereo partly drawn)	35µM*	?	i	4%
CC1(C)[C@H](Cc2cc(CN3CCOCC3)on2)C[C@@H]1N(Cc1ccco1)Cc1ccco1	?	?	i	-28%
O=C(O)C1(c2ccccc2)CCN(S(=O)(=O)c2cccs2)CC1	?	-4%	/	/
CCc1ccc(C(=O)Nc2ccc(-c3nnc4n3CCCC4)cc2)cc1	-4%	3%	?	-2%
OCC1(CN2CCCC2)CCN(Cc2ccc3ccccc3c2)CC1	40µM*	40µM*	i	3%
CN(Cc1ccc(-c2ccccc2)cc1)C(=O)Cc1ccccn1	?	63µM*	?	?
CCOc1ccc(NC(=O)Cn2c(-c3ccc(Cl)cc3)nc(C)c(CCO)c2=O)cc1	i	-9%	i	-1%
CC(=O)N1CCCC(C(=O)N2CCC(N3Cc4cccn4C3=O)CC2)C1 (stereo not drawn)	3%	i	/	/
Cc1ccc(CC(=O)N2CCC(Cc3nc(-c4ccccc4)no3)CC2)cc1	?	?	i	?
Cc1ccc(C(=O)N2CCCN(c3cc(-c4ccc(Cl)cc4)[nH]n3)CC2)cn1	-21%	?	i	?
COC(=O)NC1CCCN(c2ccc3nnc(C4CC4)n3n2)C1 (stereo not drawn)	-9%[138 µM]	2%[172 µM]	/	/
CC(C)NC(=O)C1CCCN(Cc2cccc(-c3ccsc3)c2)C1 (stereo not drawn)	?	45µM*	/	/
O=C(c1cccs1)N1CCCN(c2cc(-c3ccc(Cl)cc3)[nH]n2)CC1	?	45µM*	?	?
SMILES	3T3 cytotox	HEK293 tox	Luciferase inh	NPR1 antag
CNC(=O)c1cc2cc(-c3c(C)noc3C)nc(-c3ccccc3C)c2o1	11µM*	?	i	0%[70.6 µM]
CNC(=O)c1cc(-c2cnn(C)c2)cc2c1OCCN2Cc1cccnc1	40µM*	i	i	2%[70.6 µM]
Cc1ncc(CN2CCCC2C(=O)Nc2ccc(-c3cccc(F)c3)cc2)n1C (stereo not drawn)	?	20µM*	i	16%
O=C(Nc1cccc(F)c1)C1CN(C2CCCC2)C(=O)N1 (stereo not drawn)	0%[138 µM]	4%[172 µM]	/	/
O=C(NC1CCCN(c2ccnc3ccnn23)C1)c1cccc(Br)c1 (stereo not drawn)	?	79µM*	/	/
COc1ccccc1-c1cccc(C(=O)N2CCC[C@H]2C(=O)NCc2ccc(C(F)(F)F)cc2)c1	?	79µM*	/	/
O=C1CCN(Cc2ccc(F)cc2F)CCCC(c2nc(-c3cnccn3)no2)CCN1 (stereo not drawn)	?	?	i	2%
OC[C@@H]1CN(C2CCCCC2)C[C@H]1c1nc(-c2ccncc2)no1	-18%	-27%	?	5%
Cc1noc(C)c1-c1cc2cc(C(C)C)oc2c(-c2cccc(CO)c2)n1	?	71µM*	i	-13%[70.6 µM]
COc1ccc(Nc2ccnc(N3CC4CCC(C3)N4CC(F)(F)F)n2)cc1	40µM*	32µM*	/	/
COc1ccc(Nc2ccnc(N3CCN(C(=O)c4ccc(Cl)cc4)CC3)n2)cc1	4%	18µM*	/	/
O=C(C1CCCCCC1)N1CCC(n2cc(C3CCCCC3)nn2)CC1	?	89µM*	i	?
COCCCn1c(C)cnc1C1CCN(S(=O)(=O)Cc2ccccc2)C1 (stereo not drawn)	-12%	-3%	i	4%
O=C(CC1C(=O)NCCN1Cc1ccc(-c2ccccc2)cc1)NCc1ccco1 (stereo not drawn)	?	?	?	3%
COc1ccc(C(=O)NC2CCCN(c3ccnc4ccnn34)C2)cc1 (stereo not drawn)	?	32µM*	/	/
CCOc1ccc(NC(=O)c2ccc3c(c2)N(CC)C2CCCCN2C3=O)cc1 (stereo not drawn)	22µM*	32µM*	i	-9%
COc1cccc(C(=O)Nc2ccc3c(N4CCOCC4)ncnc3c2)c1	-59%	-77%	?	4%
Cc1cc(Cl)ccc1S(=O)(=O)N1CC(c2nc(-c3ccncc3)no2)C1	?	?	i	13µM*
c1ccc(CN2CCNc3cc(Nc4ccc(N5CCOCC5)cc4)ncc3C2)cc1	?	89µM*	i	-11%[70.6 µM]
COc1ccc(-n2nc(C3CCN(Cc4ccc(F)cc4)CC3)[nH]c2=O)cc1	?	18µM*!	i	-22%
COc1ccc(C(=O)N2CCN(C(=O)c3cccc(-c4ccc(OC)nn4)c3)CC2)cc1	?	-27%	/	/
CCN(CC)C(=O)CCc1c(C)nn(-c2cccc(C)c2)c1Oc1ccc(F)cc1F	35µM*	25µM*	i	-27%
O=C(N1CCC(Cc2nc(-c3ccc(F)cc3)no2)CC1)C1(c2ccccc2)CC1	?	?	i	?
COc1ccc(OC)c(NC(=O)C2CCc3nc(N4CCN(C(C)=O)CC4)sc3C2)c1 (stereo not drawn)	-26%	?	i	-18%
CN(C)c1cc(=O)c2ccnc(-c3ccccc3Oc3ccccc3)c2o1	?	?	i	1%[70.6 µM]
Cc1cc(-c2cc3c(cn2)CN(Cc2ccc(C(F)(F)F)cc2)CCN3)ccn1	79µM*	63µM*	63µM*	28µM*
O=C(O)[C@H]1C[C@]2(CCCCNC2=O)N(C(=O)CCc2ccccc2)[C@H]1c1ccco1	?	-27%	/	/
Cc1cnc(-c2ccccc2)n1C1CCCN(C(=O)C(C)C)C1 (stereo not drawn)	-12%	?	i	2%
